Molecules are shown by their SMILES. About 83,000 compounds went through this panel and 20% of them were active in at least one assay; those are over-represented in the sample as a whole.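 96-well plates, one dose, 48 hours. Percent growth reported; active if below 10.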 A number with no mark means an inactive call. The source made the active and inactive calls.

The first assay deals with OVCAR-4 ovarian. Briefly: NCI-60 one-dose screen, 48 h (100 = growth as untreated, 0 = no growth, -100 = all killed). To be noted: 10 µM unless noted.
In the case of `COc1cc2nc(SCc3cc(OC)c(OC)c(OC)c3)n(-c3ccccc3OC)c(=O)c2cc1OC`, the growth was 83.1%.
`COc1ccc(-c2nc3sccn3c2/C=C/C(=O)c2cc(OC)c(OC)c(OC)c2)cc1OC`: the growth was 21.9%.
Take `O=C(N/N=C/c1ccc(F)cc1)c1[nH]c2ccc(I)cc2c1-c1ccccc1`: the growth is 37.2%.
For the molecule `Cc1nc2cc(Nc3nc(Nc4ccc(F)cc4)nc(N4CCCC4)n3)ccc2n1Cc1ccccc1`, the growth is 4.79% (active).
As to `Cc1nc2cc(Nc3nc(Nc4ccc(F)cc4)nc(N4CCN(C)CC4)n3)ccc2n1Cc1ccccc1`, the growth was -7.19% (active).
Turning to `COc1ccc(OC)c2ncccc12`, the growth is 102%.
On the same count and under the same terms, then `COc1ccc(S(=O)(=O)ON=C2C=C(C)C(=O)C(C)=C2)cc1`, with 55.4%; and `O=C(COc1cccc(/C=C2\COc3ccccc3C2=O)c1)c1ccccc1`, with 79.2%; and `Oc1cccc(Nc2nc(-c3ccccn3)cs2)c1`, with 101%.
Still for that read-out and setting: then `C=CC[P+](c1ccccc1)(c1ccccc1)c1ccccc1`, with 46%; and `COc1ccc(-c2[nH]ncc2Nc2cc(OC)c(OC)c(OC)c2)cc1`, with 51.2%.
The same measure, in the same setting: to `COc1ccc(-c2nc(Nc3ccc(F)cc3)nc(Nc3ccc4c(c3)nc(C)n4Cc3ccccc3)n2)cc1` belongs 42.6%; to `COc1ccc(C(=O)C2=CC(=O)C(=O)C2)cc1OC`, 109%; to `COc1ccc(C(=O)COc2cccc(/C=C3\CSc4ccc(C)cc4C3=O)c2)cc1`, 90.2%.
With `Cc1ccc(S(=O)(=O)N2C/C(=C\c3cc(F)cc(F)c3)C(=O)/C(=C/c3cc(F)cc(F)c3)C2)cc1`, the growth was -31.4% (active).
Same read-out and setting: then `Nc1nc(N)c(N=Nc2c(Br)cc(S(N)(=O)=O)cc2Br)c(N)n1`, with 124%.
On the same count and under the same terms, to `Cc1ccc(-c2c3c(N)c4c(nc3nc3c2c(C)nn3-c2ccccc2)CCCC4)cc1` belongs 96%; to `COc1cc(-c2nc3ccccc3o2)cc(CN2CCN(c3ccccc3)CC2)c1O`, 84.6%; to `Nc1nc2c(s1)CCc1c-2c(Br)n(Cc2ccccc2)c1Br`, 81.8%.
Still for that read-out and setting: to `COc1ccc(-c2csc3c2-n2cccc2C3=O)cc1O` belongs 37.4%; to `COc1ccc(-c2c(-c3cc4c(c(OC)c3OC)OCO4)noc2N)cc1`, 55%.
Regarding `Cn1c(=O)c2c(-c3ccccc3F)n(-c3ccc4c(c3)OCO4)cc2n(C)c1=O`, the growth is 104%.
For the molecule `CN(C)C(=S)SCN1C(=O)c2ccc([N+](=O)[O-])cc2S1(=O)=O`, the growth was 103%.
Still for that read-out and setting: to `Cc1nn(-c2ccccc2)c2nc3nc4c(c(N)c3c(-c3ccc(Cl)cc3)c12)CCCC4` belongs 109%; to `COc1cc(CNCCN2C(=O)c3ccc4c5c(ccc(c35)C2=O)C(=O)N(CCNCc2cc(OC)c(OC)c(OC)c2)C4=O)cc(OC)c1OC`, -70.9% (active); to `O=C(O)c1ccccc1Oc1cc(-c2ccco2)nc(OCCBr)n1`, 98.5%.
Regarding `COc1cc(-c2ccc3cc(OC)c(OC)c(OC)c3c2)cc(OC)c1OC`, the growth was 61.2%.
As to `COc1cccc(-c2ccc3c(c2)C2CCN(Cc4ccccc4)C3C2)c1` (stereo unspecified), the growth was 86.5%.

The test system of another assay is SK-OV-3 ovarian. The assay is described as above. To be noted: 10 µM.
For `COc1cc2nc(SCc3cc(OC)c(OC)c(OC)c3)n(-c3ccccc3OC)c(=O)c2cc1OC`, the growth is 98.2%.
Same read-out and setting: then `COc1ccc(-c2nc3sccn3c2/C=C/C(=O)c2cc(OC)c(OC)c(OC)c2)cc1OC`, with 26.3%.
Turning to `O=C(N/N=C/c1ccc(F)cc1)c1[nH]c2ccc(I)cc2c1-c1ccccc1`, the growth was -1.53% (active).
As to `Cc1nc2cc(Nc3nc(Nc4ccc(F)cc4)nc(N4CCCC4)n3)ccc2n1Cc1ccccc1`, the growth was -2.81% (active).
On the same count and under the same terms, to `Cc1nc2cc(Nc3nc(Nc4ccc(F)cc4)nc(N4CCN(C)CC4)n3)ccc2n1Cc1ccccc1` belongs 68.7%; to `COc1ccc(OC)c2ncccc12`, 96.7%; to `COc1ccc(S(=O)(=O)ON=C2C=C(C)C(=O)C(C)=C2)cc1`, 66.9%.
For the molecule `O=C(COc1cccc(/C=C2\COc3ccccc3C2=O)c1)c1ccccc1`, the growth was 98.7%.
On the same count and under the same terms, then `Oc1cccc(Nc2nc(-c3ccccn3)cs2)c1`, with 95.2%.
The same measure, in the same setting: then `C=CC[P+](c1ccccc1)(c1ccccc1)c1ccccc1`, with 70.8%; and `COc1ccc(-c2[nH]ncc2Nc2cc(OC)c(OC)c(OC)c2)cc1`, with 18.4%.
On the same count and under the same terms, to `COc1ccc(-c2nc(Nc3ccc(F)cc3)nc(Nc3ccc4c(c3)nc(C)n4Cc3ccccc3)n2)cc1` belongs 76.8%.
For the molecule `COc1ccc(C(=O)C2=CC(=O)C(=O)C2)cc1OC`, the growth was 104%.
Consider `COc1ccc(C(=O)COc2cccc(/C=C3\CSc4ccc(C)cc4C3=O)c2)cc1`, for which the growth is 107%.
The same measure, in the same setting: to `Cc1ccc(S(=O)(=O)N2C/C(=C\c3cc(F)cc(F)c3)C(=O)/C(=C/c3cc(F)cc(F)c3)C2)cc1` belongs 14.9%.
Same read-out and setting: then `Nc1nc(N)c(N=Nc2c(Br)cc(S(N)(=O)=O)cc2Br)c(N)n1`, with 108%.
Consider `Cc1ccc(-c2c3c(N)c4c(nc3nc3c2c(C)nn3-c2ccccc2)CCCC4)cc1`, for which the growth is 99.9%.
Regarding `COc1cc(-c2nc3ccccc3o2)cc(CN2CCN(c3ccccc3)CC2)c1O`, the growth was 116%.
As to `Nc1nc2c(s1)CCc1c-2c(Br)n(Cc2ccccc2)c1Br`, the growth is 108%.
The same measure, in the same setting: to `COc1ccc(-c2csc3c2-n2cccc2C3=O)cc1O` belongs 1.75% (active); to `COc1ccc(-c2c(-c3cc4c(c(OC)c3OC)OCO4)noc2N)cc1`, 16.2%; to `Cn1c(=O)c2c(-c3ccccc3F)n(-c3ccc4c(c3)OCO4)cc2n(C)c1=O`, 110%.
The same measure, in the same setting: to `CN(C)C(=S)SCN1C(=O)c2ccc([N+](=O)[O-])cc2S1(=O)=O` belongs 107%; to `Cc1nn(-c2ccccc2)c2nc3nc4c(c(N)c3c(-c3ccc(Cl)cc3)c12)CCCC4`, 101%.
As to `COc1cc(CNCCN2C(=O)c3ccc4c5c(ccc(c35)C2=O)C(=O)N(CCNCc2cc(OC)c(OC)c(OC)c2)C4=O)cc(OC)c1OC`, the growth is -96.9% (active).
`O=C(O)c1ccccc1Oc1cc(-c2ccco2)nc(OCCBr)n1`: the growth was 103%.
As for `COc1cc(-c2ccc3cc(OC)c(OC)c(OC)c3c2)cc(OC)c1OC`, the growth is 76.7%.
The same measure, in the same setting: then `COc1cccc(-c2ccc3c(c2)C2CCN(Cc4ccccc4)C3C2)c1` (stereo unspecified), with 71.1%.

(Values after PubChem BioAssay (NCI).)
